DT40 TDP1 no CPT – qHTS for Inhibitors of human tyrosyl-DNA phosphodiesterase 1 (TDP1): qHTS in cells in absence of CPT | DT40 Tdp1-/- hTDP1 cells, no CPT, ATP luminescence, 48 h | Potency, µM (titrated, usually from 46.2 µM), without a hit: at the highest dose activity change, negative = growth inhibition, most hits filed as inhibitors | 15% of 420,000 active | AID 686978, 2013; note: potency is the fitted concentration of half-maximal effect; % is set by controls: 0 for no effect and ±100 for the full control effect; nearly all actives have a fitted effect of over 55% in size
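DT40 Tdp1-/-;hTDP1 cells, no CPT (DMSO vehicle only), 400 cells/well; compounds pin-transferred; ≥48 hr, 37 °C; CellTiter-Glo 30 min RT dark, luminescence read.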
D3 ag – agonists of human D3 dopamine receptor. P35462. D3R DiscoveRx beta-arrestin cells, luminescence, 90 min. max activation, %. 0.58% of 410,000 active. AID 652048; in the data active = max activation above about 30%; note: 0% is about no effect
Target sequence (P35462 whole entry, looked up): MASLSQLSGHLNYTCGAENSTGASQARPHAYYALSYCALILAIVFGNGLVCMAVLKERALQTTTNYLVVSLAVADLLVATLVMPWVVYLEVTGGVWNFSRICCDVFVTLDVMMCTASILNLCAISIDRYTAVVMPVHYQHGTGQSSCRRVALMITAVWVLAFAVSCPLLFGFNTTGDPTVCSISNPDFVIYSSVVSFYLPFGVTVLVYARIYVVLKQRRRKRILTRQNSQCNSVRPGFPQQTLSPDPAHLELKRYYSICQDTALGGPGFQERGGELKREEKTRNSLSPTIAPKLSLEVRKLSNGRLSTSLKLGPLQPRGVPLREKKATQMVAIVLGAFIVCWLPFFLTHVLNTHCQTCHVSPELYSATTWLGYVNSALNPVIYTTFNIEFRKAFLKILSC
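Cells at 1500/well, incubated overnight, then treated with pinned compounds (dopamine as control) for 90 min at 37 degrees C. DiscoveRx reagent added for 30 - 60 minutes at room temperature; luminescence read.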
IL1B secr inh – inflammasome signaling inhibition, IL-1 beta readout. THP-1 LPS/ATP IL-1B secretion, AlphaLISA, 16 h; stronger effect = lower value. 4.7% of 360,000 active. activity change, % at 57.5 µM; in the data active = activity change below about -50%; inconclusive = mostly about -30% to -49%; note: % is set by controls: 0 for no effect and ±100 for the full control effect
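Secreted IL-1B measured by AlphaLISA bead assay after 16 h compound exposure of THP-1 cells; compounds (final up to 57.5 uM) added 1 h before LPS (250 ng/mL) and ATP (1.25 mM) stimulation; lower signal means less secretion.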
ClpP mod – qHTS Assay for Activators of ClpP | Potency, µM (titrated, usually from 57.5 µM), without a hit: at the highest dose activity change, negative = active | AID 651965, 2013 | purified B. subtilis ClpP, FRET peptide cleavage, 20 min | 1.9% of 340,000 active; active = well fitted falling curve with a large enough effect; inconclusive = small, poorly fitted or top-dose-only effect; inactive = no such curve, though single readings can be large or run the other way; note: potency is the fitted concentration of half-maximal effect; the source files actives as falling curves though it sought activators and does not explain the sign; nearly all actives have a fitted effect of over 65% in size
Target sequence (P80244 whole entry, looked up): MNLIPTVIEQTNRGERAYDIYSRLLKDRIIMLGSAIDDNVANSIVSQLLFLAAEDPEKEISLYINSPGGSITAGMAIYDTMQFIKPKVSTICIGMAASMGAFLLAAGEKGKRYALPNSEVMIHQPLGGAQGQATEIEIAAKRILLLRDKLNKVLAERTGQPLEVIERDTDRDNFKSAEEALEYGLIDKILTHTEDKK
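Purified B. subtilis ClpP, 10 microg/mL final in Tris/HCl pH8 with KCl, BSA, glycerol and Tween-20, cleaved an Abz/nitrotyrosine-quenched decapeptide. Fluorescence (ex 320, em 430) was read at 0 and 20 min at room temperature. Delta was normalized to 5.8 microM ADEP and DMSO/no-enzyme controls.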
D3 antag – antagonists of human D3 dopamine receptor; P35462; D3R cells, DiscoveRx beta-arrestin luminescence, antagonist mode; stronger effect = lower value; max response, negative = inhibition, %; 2.5% of 360,000 active; in the data active = max response below about -50%; inconclusive = no clear call, values can overlap the other calls; note: % is set by controls: 0 for no effect and ±100 for the full control effect
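Cells plated overnight at 1500 cells/well, then exposed to library compounds with dopamine controls for 90 minutes at 37 degrees C. DiscoveRx reagent added for 30–60 minutes at room temperature; luminescence read, quantitative HTS format.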
TDP1 cell CPT – growth inhibition of DT40 Tdp1-/-;hTDP1 cells with camptothecin (screen for TDP1 inhibitors); chicken DT40 Tdp1-/-;hTDP1 cells + 20 nM CPT, ATP luminescence, 48 h; Potency, µM (series often up to 46.2 µM), for inactives: top-dose activity change, negative = growth inhibition, actives largely listed as inhibitors; 12% of 420,000 active; AID 686979; note: potency is the fitted concentration of half-maximal effect; % is set by controls: 0 for no effect and ±100 for the full control effect; nearly all actives have a fitted effect of over 55% in size
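Chicken DT40 Tdp1-/- cells complemented with human TDP1, 400 cells/well, exposed to compounds plus 20 nM camptothecin for at least 48 h at 37 C; viability read as ATP content by CellTiter-Glo luminescence.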
* hit, by the source's call; ? = inconclusive; / = no result given; [ ] = dose if it differs, or a comment. Shown are actives, neighbours in structure and some others; about 21% of the full set was active somewhere. Unless noted, calls come from the whole dose curve; as a rule, active = well fitted inhibition curve with a large enough effect; inconclusive = small, poorly fitted or top-dose-only effect; inactive = flat fitted curve, though single readings scatter.

SMILES	DT40 TDP1 no CPT	D3 ag	IL1B secr inh	ClpP mod	D3 antag	TDP1 cell CPT
COc1ccc(N(Cc2cc3ccccc3[nH]c2=O)S(=O)(=O)c2ccc(C)cc2)cc1	?	-8.6	-13.6	-20.3%	-11.9	?
CCC(C)NS(=O)(=O)c1ccc(S(=O)(=O)N(CCc2ccc(OC)c(OC)c2)Cc2cccs2)cc1 (configuration not stated)	7.31µM*	8.1	-14.5	1.0%	18.0	10.3µM*
CCOc1ccccc1NC(=O)c1ccccc1NC(=O)c1ccco1	?	15.5	-1.1	/	6.5	5.5%
CC(=O)[C@H]1CC[C@H]2C3CC=C4C[C@@H](O)CC[C@]4(C)C3CC[C@]12C (some centres not stated)	13.9%	/	/	/	/	6.3%
COc1cc(CN(C)c2ncnc3sccc23)ccc1OC(F)F	11.6µM*	5.8	0.4	0.6%	0.6	16.4µM*
COc1ccc(CCNC(=O)CSc2nc(C)nc3sccc23)cc1OC	-1.9%	1.3	37.4	-0.8%	7.8	-11.2%
N#CCc1ccc(OCCCN2CCC(C(O)(c3ccccc3)c3ccccc3)CC2)cc1	20.6µM*	-18.0	?	-2.3%	-68.2*	23.1µM*
Cc1cc(NC(=O)NC(=O)c2ccccc2NC(=O)C(C)N)ccc1Oc1ncc(Br)cn1 (configuration not stated)	0.581µM*	3.7	-1.2	-2.9%	12.8	0.651µM*
O=C(C1CCN(S(=O)(=O)c2ccccc2)CC1)N1CCCCCC1	2.3%	1.1	0.0	-5.2%	1.0	9.8%
CSc1ccccc1OCc1cc(C(=O)N(C)C2CCCc3ccccc32)no1 (configuration not stated)	?	-11.3	3.7	3.0%	7.2	?
Cc1ccccc1CSCCNC(=O)Nc1ccccc1	?	-1.4	-15.4	0.5%	-7.3	-29.0%
Cc1ccc(-c2csc(NC(=O)COc3ccc(N(C)S(=O)(=O)c4ccc(C)cc4)cc3)n2)cc1	18.4µM*	-6.5	-8.0	0.8%	-16.3	14.6µM*
Cc1ncc(C23CC4CC(CC(C4)C2)C3)[nH]1	?	-4.6	-10.7	-0.3%	-55.3*	?
O=c1cnn(-c2ccc(Cl)cc2Cl)c(-c2ccccc2)c1	23.1µM*	1.7	-17.4	-1.1%	-17.3	?
O=C(NCc1ccccn1)c1cc(-c2ccc(Br)cc2)nc2ccccc12	13µM*	-2.5	-3.7	?	11.9	?
CCc1cccc(NC(=O)c2cc(S(=O)(=O)N3CCCCCC3)cn2C)c1	-14.8%	-1.0	/	-14.7%	/	-2.7%
CN1CCN(c2ncc3ncc(=O)n(CCc4ccccc4)c3n2)CC1	2.4%	/	/	/	/	4.2%
CN1C[C@@H]2C(c3ccc(Cl)nc3)C3(c4ccccc4)CC2(C3)[C@H]1c1ccccc1 (some centres not stated)	16.4µM*	-14.8	-10.8	-0.2%	-17.6	20.6µM*
COc1ccc(NC(=O)Nc2cccc3c2O[C@H](CN(C)C(=O)Nc2ccc(C(F)(F)F)cc2)[C@@H](C)CN([C@H](C)CO)C3=O)cc1	16.4µM*	0.9	-16.7	0.2%	3.1	25.9µM*
NC(=S)N/N=C/c1ccc(-n2nncc2-c2ccc(Cl)cc2)cc1	?	-9.3	-70.2*	/	-0.5	-8.3%
O=C(O)CCc1ccc(-c2cccs2)n1CC1CCCO1 (configuration not stated)	-4.4%	-2.7	3.8	25.1µM*	9.1	0.4%
CCC1CN(C(=O)N2CCC(C(=O)NCCN(CC)CC)CC2)c2cc(C)ccc2O1 (configuration not stated)	-19.8%	5.2	/	0.4%	/	-12.7%
O=C1CC[C@@H](C(=O)NCC2Cc3cc(Cl)cc(-c4ccc5[nH]ccc5c4)c3O2)N1 (some centres not stated)	-25.0%	/	/	/	/	-3.9%[9.04 µM]
CC(C)c1ccc(NC(=O)C2Cc3c(-c4cccc(C(N)=O)c4)ccnc3O2)cc1 (configuration not stated)	?	-9.4	?	-5.0%	?	16.4µM*
Cc1sc2nc(CSCC(=O)N(C)c3ccccc3)[nH]c(=O)c2c1C	16.4µM*	3.4	-10.3	-20.3%	15.5	23.1µM*
SMILES	DT40 TDP1 no CPT	D3 ag	IL1B secr inh	ClpP mod	D3 antag	TDP1 cell CPT
Cn1c2ccccc2c2c(C(=O)N3CCN(c4ccccn4)CC3)cn(C3CCCC3)c(=O)c21	14.6µM*	0.5	-58.6*	31.6µM*	7.6	?
C=CCSCC=C	-11.9%	/	/	/	/	8.9%
Cc1ccc(S(=O)(=O)N/N=C/c2cccc(OC3CSC3)c2)cc1	?	-5.8	30.0	0.7%	?	?
Cc1ccc(S(=O)(=O)c2nc(-c3ccccc3)oc2N2CCCCCC2)cc1	20.6µM*	-3.9	/	-19.0%	/	23.1µM*
Cn1cnnc1SCC(=O)c1ccc(O)c(O)c1	-5.7%	38.7*	20.0	/	35.3	-3.5%
CCOC(=O)Cn1c(=NC(=O)CN2C(=O)CCC2=O)sc2cc(S(N)(=O)=O)ccc21	-6.0%	-11.8	12.9	?	0.0	-2.1%
CCOC(=O)c1ccccc1NC(=O)c1ccccc1SC	?	10.5	40.5	-0.9%	3.1	?
COc1cccc(NC(=S)N(CCc2nc3cc(C)c(C)cc3[nH]2)Cc2cccnc2)c1	-71.1%	-14.3	8.3	1.2%	?	23.1µM*
Clc1ccc(N2CCN(c3ncnc4c3oc3ccccc34)CC2)cc1	14.1µM*	4.4	19.9	-18.9%	14.6	20.6µM*
Cc1ccccc1N1CCN(C2=NC(=O)/C(=C/c3cn[nH]c3-c3ccccc3)S2)CC1	?	-17.4	6.6	-2.3%	0.0	?
Cc1cc(C)n(-c2nc3cc(Cl)ccc3nc2Nc2ccc(C)c(F)c2)n1	18.7%	17.1	/	0.0%	/	-3.9%
CCOC(=O)C1=C(COC(=O)[C@H](C)NS(=O)(=O)c2ccc(NC(C)=O)cc2)NC(=O)NC1C (some centres not stated)	-11.9%	4.3	-7.6	-0.9%	8.6	0.5%
CC(C)CN1C(=O)c2ccc(NC(=O)C3CC3)cc2C1=O	12.0%	-10.5	-5.9	-15.7%	1.9	-3.2%
COc1ccc(Cl)cc1NC(=O)CCC(=O)N1CCOc2ccccc21	?	-2.9	/	-0.1%	/	?
CC/C(=N\NC(=O)c1cc(C2CC2)[nH]n1)c1ccccc1	-11.5%	2.3	4.1	-1.7%	-19.2	10.4%
CC(C)OC(=O)c1c(NC(=O)C2c3ccccc3Oc3ccccc32)sc2c1CCCC2	?	15.2	/	?	/	?
Cc1ccc(CNS(=O)(=O)c2ccccc2[N+](=O)[O-])cc1	-5.9%	1.0	-1.7	0.0%	8.6	-19.9%
CC(=O)Nc1ccc2ccc3cccc4ccc1c2c34	-0.9%	-1.2	1.9	14.1µM*	?	-2.2%
COCC(=O)N1c2nc(C(C)C)nn2C2(CCCCC2)[C@@H]2CCCC[C@@H]21	2.91µM*	-11.6	/	-2.2%	/	2.91µM*
COc1ccc(/C=C/C(=O)N2c3ccccc3Sc3ccc(C(F)(F)F)cc32)cc1	18.4µM*	0.8	-3.2	0.7%	-6.2	?

Screening data (PubChem)
